# Bioassay records from PubChem BioAssay.
# Sampled rows, rich in hits. Any-hit rate of the full collection: about 7.2%.
# MARV entry inh = blocks Marburg virus binding to or entry into cells; Marburg virus pseudotyped entry inhibition, cell reporter; Potency, µM (highest dose often 37.8 µM), without a hit: top-dose activity change, negative = inhibition, usual class: inhibitors; actives 1.8% (n = 300,000); calls by dose curve; tested in HEK293 cells
# HCV inhibitor = inhibitors of hepatitis C virus infection. Potency, µM (series often up to 41.8 µM), without a hit: at the top dose activity change, negative = inhibition, most hits filed as inhibitors. Huh7.5.1 HCVcc-Cre infection, luciferase reporter, 44 h. actives 3.4% (n = 340,000)
#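 Infectious HCV cell culture screen: compound-treated cells (1,000/well, pre-plated 4 h) are infected with HCVcc-Cre at roughly 0.5 moi and grown 44 h. Infection is quantified by luciferase signal after 15 min substrate incubation at room temperature.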
# Lassa entry inh = blocks Lassa virus binding to or entry into cells; actives 1.2% (n = 300,000); Lassa virus pseudotype entry inhibition, cell reporter; Potency, µM (titrated, usually from 37.9 µM), for inactives: at the highest dose activity change, negative = inhibition, hits mostly inhibitors; calls by dose curve; tested in HEK293 cells; further: nearly all actives have a fitted effect of over 50% in size
# FMDV antiviral = blocks foot and mouth disease virus; FMDV antiviral cell-based qHTS; Potency, µM (top dose mostly 57.9 µM), without a hit: top-dose activity change, negative = inhibition, most hits filed as inhibitors; actives 1.2% (n = 410,000); calls by dose curve; tested in HEK293T cells; further: read-out not given here; nearly all actives have a fitted effect of over 45% in size
# Sm TGR inh = inhibitors of Schistosoma mansoni thioredoxin glutathione reductase; actives 3% (n = 360,000); Potency, µM (top dose mostly 114 µM), for the others: top-dose activity change, negative = inhibition, hits mostly inhibitors; Q962Y6; AID 485364; purified TGR, DTNB reduction, TNB absorbance 405 nm; further: nearly all actives have a fitted effect of over 60% in size
#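 TGR 20 nM + NADPH 100 uM (dispensed conc.), cpd preinc 15 min RT; start with NADPH (500 uM addition) then DTNB (15 mM addition). Kinetic TNB absorbance, 405 nm filter. Four-parameter Hill fit across titration.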
# RE007 growth inh = less growth of the S. pombe RE007 Vpr strain. S. pombe RE007 Vpr strain, BacTiter-Glo ATP luminescence, 24 h. Potency, µM (series often up to 92.2 µM), for the others: top-dose activity change, negative = less growth, actives largely listed as inhibitors. actives 0.21% (n = 360,000). AID 651644; active means well fitted falling curve with a large enough effect; inconclusive means small, poorly fitted or top-dose-only effect; inactive means no such curve, though single readings can be large or run the other way; further: nearly all actives have a fitted effect of over 50% in size
#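 Fission yeast strain RE007, carrying one chromosomally integrated HIV-1 vpr copy, was seeded at OD 0.01 in PMG+AL medium with 23 nL pinned compound. After 24 h at 30 °C and 99% humidity, viability was read by BacTiter-Glo luminescence.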
# Starred values were filed as active, the others as inactive; u = inconclusive; x = not tested or not shown; [ ] = another dose, or the depositor's remark. Unless noted, the call rests on the fitted dose curve; in most records, active means well fitted curve in the direction sought with a large enough effect; inconclusive means small, poorly fitted or top-dose-only effect, or another doubt; inactive means no such curve, though single readings can be large; an effect the other way counts as inactive or inconclusive. On the % scale 0 is the no-effect control and ±100 the full control effect; potency means the concentration at half of the fitted maximal effect.
SMILES,MARV entry inh,HCV inhibitor,Lassa entry inh,FMDV antiviral,Sm TGR inh,RE007 growth inh
COc1ccccc1NC(=O)c1cccc(S(=O)(=O)N2CCCCCC2)c1,x,x,-15%[46.1 µM],-22%,7%,x
CCn1cc([N+](=O)[O-])c(C(=O)N2N=C3/C(=C/c4cccs4)CCCC3C2c2cccs2)n1 (stereo unspecified),-28%,10µM*,u,-13%,4%,-8%
CCN(CC(O)COc1ccc(OCC(O)CN(CC)C2CCCCC2)cc1)C1CCCCC1 (stereo unspecified),u,5µM*,u,-7%,x,1%
Cc1ccc(C(=O)CSc2nnc(COc3cccc4cccnc34)o2)cc1,-6%,-26%,5%,x,-20%,-17%
COc1ccc(-c2cn[nH]c2-c2ccc(OCc3ccc([N+](=O)[O-])cc3)cc2O)cc1OC,x,u,x,16µM*,3%,19%
Fc1ccc(-c2ncn(C3CCNCC3)c2-c2ccnc(Oc3ccc(F)c(F)c3)n2)cc1,x,x,22µM*,x,x,x
COc1ccccc1N1CCN(C(=O)c2oc3ccccc3c2NC(=O)C(C)Oc2ccccc2)CC1 (stereo unspecified),x,x,-4%[46.1 µM],-2%,7%,x
Cc1cccc(C(=O)NCCC(=O)NCc2ccccc2Cl)c1,x,-3%,x,11%,-3%,-3%
C[C@@]1(c2ccco2)NC(=O)NC1=O,10%,x,x,x,x,x
O=C(/C=C/c1ccc(S(=O)(=O)N2CCOCC2)cc1)NC(=S)NCCCn1ccnc1,u,22µM*,u,-10%,-14%,1%
CC(=O)Nc1ccc(S(=O)(=O)Oc2ccccc2N2C(=O)C3C4CCC(C4)C3C2=O)cc1 (stereo unspecified),10µM*,x,2.8µM*,-23%,0%,-9%
COc1ccccc1C(=O)N(Cc1ccco1)C1CCS(=O)(=O)C1 (stereo unspecified),4%,20%,3%,-22%,35µM*,2%
COC(=O)c1c(NC(=S)NN2CCN(C)CC2)sc2c1CCC(C)C2 (stereo unspecified),u,2.8µM*,u,-15%,x,-18%
CCN(CC)CCCNC(=O)c1ccc2c(c1)NC(=O)C(CS(=O)(=O)Cc1cccc(Br)c1)N2 (stereo unspecified),x,x,20%[46.1 µM],18%,-16%,x
COc1cccc(C(=O)N2N=C(c3ccccc3)CC2(O)C(F)(F)F)c1 (stereo unspecified),-27%,u,4%,-28%,-1%,-8%
O=C(Oc1oc(-c2ccco2)nc1C=Nc1ccccc1)c1ccco1,u,-7%,u,u,1.6µM*,u
CC1=CC[C@@H](COc2ccccc2)O[C@@]2(C1)C(=O)N(Cc1ccc(Br)cc1)c1cccc(Br)c12,46%[14.2 µM],x,x,x,x,x
CCCS(=O)(=O)c1nc(S(=O)(=O)c2ccc(C)cc2)c(N2CC(C)OC(C)C2)s1 (stereo unspecified),x,u,x,3%,18µM*,-8%
COc1ccc(N(Cc2ccccc2)C(=O)c2nc(S(C)(=O)=O)ncc2Cl)cc1,2%[46.1 µM],x,u,18µM*,5.6µM*,x
O=C(Nc1ccc(N2CCOCC2)c(Cl)c1)c1ccc(Cl)cc1,2%,10µM*,-11%,u,4%,0%
Cc1ccc(C)c(N2CCN(C3CCCCC3NS(=O)(=O)c3ccccc3)CC2)c1 (stereo unspecified),x,11µM*,x,u,-16%,-4%
Cn1c(SSc2ccc(-c3cccnc3)n2C)ccc1-c1cccnc1,13µM*,-17%,u,u,x,-10%
N#Cc1ccccc1S(=O)(=O)N1CCN(c2nc(-c3ccccc3)nc3ccccc23)CC1,x,x,x,-10%,x,-5%
COc1ccc(N(C(=O)c2snc(C(N)=O)c2N)C(C(=O)NC2CCCCC2)c2ccc(C)o2)c(OC)c1 (stereo unspecified),7%[46.1 µM],u,x,u,2%,1%
COc1ccc(C(C(=O)NC2CCCC2)N(C(=O)c2snc(-c3ccc(F)cc3)c2N)c2cccc(F)c2)cc1 (stereo unspecified),-1%,10µM*,-11%,11%,3%,-3%
CCCCNC(=O)c1ccc2c(c1)NC(=O)C(CS(=O)(=O)Cc1ccc(F)cc1Cl)N2 (stereo unspecified),x,x,0%[46.1 µM],-10%,u,x
Cc1ccc(C(=O)N/C(=C\c2ccc(-c3ccccc3[N+](=O)[O-])o2)C(=O)NCCCN(C)C)cc1,u,-18%,-3%[46.1 µM],u,8.9µM*,-7%
CCCCN1CC(c2nc3ccccc3n2CCCCOc2cc(C)ccc2C)CC1=O (stereo unspecified),u,x,8%[46.1 µM],u,-14%,x
Cc1ccc2c(c1)cc(C(=O)NCc1ccccc1C)n2C,u,x,u,12%,-5%,x
O=C(COc1cccnc1[N+](=O)[O-])Nc1cccc2ccccc12,-26%,10%,-19%,-19%,-3%,-7%
